MITF inh: human MITF inhibition, primary screen. O75030. AlphaScreen MITF homodimerization, bead proximity signal. inhibition, % at 2.6 µM. 650,000 tested, 0.91% active; in the data active = inhibition above about 50%;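 also: 0% = vehicle wells with protein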
Target sequence (O75030 whole entry, looked up): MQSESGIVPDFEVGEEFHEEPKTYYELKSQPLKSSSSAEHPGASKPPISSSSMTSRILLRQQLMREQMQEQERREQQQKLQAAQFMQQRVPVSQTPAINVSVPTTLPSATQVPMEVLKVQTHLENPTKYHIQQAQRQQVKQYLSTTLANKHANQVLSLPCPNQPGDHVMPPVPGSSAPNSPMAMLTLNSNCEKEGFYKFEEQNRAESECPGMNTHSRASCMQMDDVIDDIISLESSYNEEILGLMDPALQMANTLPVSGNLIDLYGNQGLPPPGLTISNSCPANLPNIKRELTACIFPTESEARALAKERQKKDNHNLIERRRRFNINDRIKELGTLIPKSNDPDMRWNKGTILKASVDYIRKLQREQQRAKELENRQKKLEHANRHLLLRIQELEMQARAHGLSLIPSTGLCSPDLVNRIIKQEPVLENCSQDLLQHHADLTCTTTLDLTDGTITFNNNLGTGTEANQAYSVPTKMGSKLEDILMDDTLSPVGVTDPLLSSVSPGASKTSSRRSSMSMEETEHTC
GPR151 activ: activates the human receptor GPR151. AID 1508602. activation, % at 11.2 µM. 650,000 tested, 1% active. PathHunter beta-arrestin GPR151 cells, luminescence; in the data active = activation above about 4.9%;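 also: 0% = median of compound wells and 100% = cells with positive control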
FBW7 act: human FBW7 E3 ligase activation, primary screen; normalized activity (activation), % at 26.1 µM; 650,000 tested, 0.13% active; Q969H0; AlphaScreen FBW7–phospho-cyclin E peptide binding, activator screen; AID 1259310; in the data active = normalized activity above about 1.9%;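 also: purified mutant Fbw7 with reduced substrate affinity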
TEAD-YAP block: TEAD-YAP interaction inhibition | HEK-TIYL cells, TEAD-Gal4/YAP UAS-luciferase luminescence | 640,000 tested, 1.4% active | inhibition, % at 9.12 µM | AID 1259422; in the data active = inhibition above about 32%;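 also: 0% = median of test compound wells and 100% = reference inhibitor wells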
* = called active by the depositor; . = no result given. In the library only some 3.5% were active in any assay of this set; here they are far more common.

SMILES | MITF inh | GPR151 activ | FBW7 act | TEAD-YAP block
O=C(Cn1cnc([N+](=O)[O-])c1[N+](=O)[O-])Nc1ccc(Cl)cc1 | 2.4 | 0.2 | -0.1 | 87.0*
CC(Nc1cc(N2CCN(C(=O)c3ccco3)CC2)ccc1[N+](=O)[O-])C12CC3CC(CC(C3)C1)C2 (centres undefined) | -13.6 | 1.1 | -0.1 | 43.2*
Cc1cc(C(=O)COc2ncnc3sccc23)c(C)n1CC1COc2ccccc2O1 (centres undefined) | 13.6 | -0.8 | 0.0 | 5.0
CC(C)OCCCNC(=O)c1ccc(CN2CCc3ccccc3C2)cc1 | 15.4 | 0.2 | 2.0* | 11.2
COc1ccc(N2CCN(CCN3CCCCC3)CC2)cc1 | 81.9* | -0.8 | 0.7 | 6.6
CS(=O)(=O)c1ncc(Cl)c(C(=O)Nc2ccc([N+](=O)[O-])cc2)n1 | 4.8 | -0.7 | 0.1 | -19.2
Cc1cccc(OCCCC(=O)N2CCOCC2)c1C | -1.9 | 1.2 | -0.2 | 1.3
CC(=O)Nc1ccc(-c2cn3ccccc3n2)cc1 | -1.5 | -4.5 | 0.2 | 38.5*
O=C(NCc1nnc(SCc2cccc(F)c2)o1)c1ccccc1 | 4.6 | -0.1 | -0.1 | 55.7*
CNc1c(-c2nc(-c3ccc(OC)cc3)n[nH]2)nnn1Cc1ccccc1Cl | 13.0 | 1.3 | -0.1 | 46.3*
Cc1nc(SCc2cccc(Cl)c2)[nH]c(=O)c1CC(=O)N1CCc2ccccc2C1 | 7.9 | -1.8 | 0.1 | 4.5
c1ccc(-n2cnc3c(NCc4nc5ccccc5[nH]4)nc(-c4ccc(N5CCOCC5)nc4)nc32)cc1 | 10.9 | 0.4 | 0.0 | 44.3*
CSc1nsc(SC)c1NC(=O)OC1CCCC1 | 11.4 | -1.1 | 0.0 | 6.7
COc1ccc(C2C3=C(Nc4[nH]c(=O)[nH]c(=O)c42)c2ccccc2C3=O)cc1 (centres undefined) | 21.5 | -1.6 | -0.3 | 56.1*
O=C(CSc1nnc(NC(=O)c2c(F)cccc2F)s1)Nc1nnc(-c2cccc([N+](=O)[O-])c2)s1 | 3.1 | -0.7 | 0.1 | -1.7
CC(=O)c1sc(=Nc2c(C)cccc2C)n(CCO)c1C | -6.3 | 1.3 | -0.2 | 8.2
COc1cccc(C(=O)/C=C/Nc2cc(OC)ccc2OC)c1 | 9.4 | 0.9 | 0.0 | -42.2
O=c1c2c3c(sc2n2cnnc2n1Cc1ccccc1)CCCC3 | 18.1 | 0.2 | 1.9* | -5.1
Cn1c(SCc2ccccc2)nnc1C1CCCN1C(=O)C1CCCO1 (centres undefined) | 3.7 | -0.5 | -0.1 | 7.9
COc1ccc(N2CCN(C(CNS(=O)(=O)c3ccc(OC)c(C)c3)c3ccco3)CC2)cc1 (centres undefined) | 68.1* | 0.1 | -0.1 | 5.7
Cc1ccc(-n2c(O)c(/C=N/c3ccccn3)c(=O)[nH]c2=O)cc1 | 1.9 | 0.2 | -0.1 | 0.5
NC(=S)N1N=CCC1(O)C(F)(F)F (centres undefined) | 35.7 | -0.8 | -0.1 | 53.1*
CN(C)c1ccc(/C=N/NC(=O)c2cccc(O)c2)cc1 | -3.9 | -5.7 | 0.0 | 60.1*
COc1cc2[nH]c(=S)nc(NCCCN3CCCC3)c2cc1OC | -3.4 | 1.0 | -0.1 | -2.2
COc1cc(Nc2nc(Nc3ccccc3)nc3c2ncn3Cc2ccc(C(F)(F)F)cc2)cc(OC)c1OC | 2.9 | -0.5 | 0.0 | 3.5
SMILES | MITF inh | GPR151 activ | FBW7 act | TEAD-YAP block
CNC(=O)COc1ccc(Br)c(C)c1 | -8.1 | 3.2 | -0.2 | -14.7
CC1CC(C(O)c2ccccn2)C(=O)C(C(O)c2ccccn2)C1 (centres undefined) | -4.2 | -0.9 | -0.4 | 40.4*
C[C@@H](O)CCC[C@H](O)/C=C/C1=C(C/C=C\CCCC(=O)O)C(=O)CC1 | 0.5 | -0.6 | . | .
COc1ccc(NS(=O)(=O)c2ccc(SC)cc2)cc1OC | -11.3 | 0.2 | 0.0 | 43.5*
COc1ccc(CNC(=O)Cc2csc(SCc3ccc(C)cc3)n2)cc1 | 2.9 | -0.2 | -0.1 | 4.5
Cc1cc(NCCN(C(C)C)C(C)C)nc(Oc2ccccc2)n1 | -2.2 | 0.8 | 0.1 | 63.6*
O=C(NCc1cccc(C(F)(F)F)c1)c1cccc(N2CCC(N3CCOCC3)CC2)n1 | -9.3 | 1.8 | -0.1 | 35.8*
CCCCNC(=O)CCn1nc(-c2ccccc2)c2ccccc2c1=O | 3.0 | 0.1 | -0.1 | -2.6
CCN(CC)S(=O)(=O)c1cc(C(=O)Nc2ccc(Br)cc2)ccc1OC | -5.0 | 0.0 | 0.6 | 46.6*
COc1cc(NC(=O)c2csc(-c3cccc(C(C)=O)c3)n2)cc(OC)c1OC | 12.8 | -1.5 | 0.3 | 29.6
O=C(N/N=C/c1ccc(O)cc1O)c1ccc2c(c1)OCCO2 | 17.9 | 1.2 | -0.1 | 61.2*
COc1ccc(CCNC(=O)CCCCCn2c(=O)[nH]c3ccsc3c2=O)cc1OC | -8.1 | 0.0 | 0.0 | -5.1
COc1ccc(NC(=O)c2ccc(C)cc2Cl)cc1 | 48.1 | -5.2 | 0.0 | 73.0*
CCc1ccc2nc(N3CCC(C(=O)NC(C)C)CC3)sc2c1 | -10.3 | 0.9 | -0.2 | 39.8*
CCc1ccccc1-n1c(SCC(=O)Nc2cccc(C)c2)nc2n[nH]c(C)c2c1=N | 0.6 | -0.9 | -0.1 | 6.0
CCOC(=O)NC(c1ccccc1)C(C(=O)OCC)C(=O)OCC (centres undefined) | 29.6 | -0.8 | 2.3* | 9.4
COc1cccc(C(=O)N2CCN(C(=O)CCC3CCCC3)CC2)c1 | 2.3 | 0.0 | -0.1 | -2.6
OC[C@@H]1CCCN1c1ccnc2c(-c3ccc(Cl)cc3)cnn12 | 19.5 | -1.3 | -0.2 | 85.1*
O=C(CC(c1ccccc1)c1ccccc1)NNC(=O)c1ccc2c(c1)OCO2 | -14.4 | 0.0 | -0.1 | 1.3
CCOC(=O)N1CCc2c(sc(NC(=O)c3ccc(OC(C)C)cc3)c2C#N)C1 | -5.8 | -0.4 | 0.2 | 9.3
COc1cc(NS(=O)(=O)c2ccc(-c3cc(C)no3)cc2)cc(OC)c1OC | 13.8 | 1.6 | 1.0 | 60.5*
CCOc1ccc(CC(=O)NCCn2c(C)cc3ccccc32)cc1 | 21.7 | 0.4 | -0.8 | 0.7
C[C@@H]1O[C@@H](OC[C@H]2OC(Oc3c(-c4ccc(O)c(O)c4)oc4cc(O)cc(O)c4c3=O)[C@H](O)[C@@H](O)[C@@H]2O)[C@H](O)[C@H](O)[C@H]1O (some centres undefined) | 82.1* | -0.1 | -0.3 | 6.7
Cc1cccc(NC(=O)c2cc3ccccc3oc2=O)c1 | 14.4 | -2.2 | 0.1 | -37.5
c1ccc(-n2ncc3c(N4CCOCC4)ncnc32)cc1 | 1.3 | -1.4 | 0.2 | 70.4*
SMILES | MITF inh | GPR151 activ | FBW7 act | TEAD-YAP block
C=CCNCCCOc1ccc(C(C)C)c(C)c1 | 36.8 | -2.5 | 0.0 | 41.7*
COc1cccc2c1NC(c1ccc(C(=O)O)cc1)C1CC=CC21 (centres undefined) | 71.3* | -1.6 | -1.0 | 10.6
COc1cc(N2CCN(C(=O)C(C)(C)Oc3ccc(Cl)cc3)CC2)nc(C)n1 | 1.8 | 2.0 | 0.0 | -1.2
O=C(CN1C(=O)c2ccccc2C1=O)OC1CSCC1NC(=O)c1ccccc1 (centres undefined) | 8.4 | -0.6 | 0.2 | 5.3
CCS(=O)(=O)N1CCN(Cc2cc(OC)c(OC)cc2OC)CC1 | 36.9 | 2.2 | 0.2 | 6.0
Nn1c(SCC(=O)NC2CCCc3ccccc32)nnc1C(F)(F)F (centres undefined) | 9.1 | 0.9 | 0.1 | 34.3*
